# Reference: PubChem BioAssay AID652054 (National Center for Advancing Translational Sciences (NCATS), 2013)
# Screen size: about 360,000 compounds; about 9,100 (2.5%) were called active. Roughly 4% stayed inconclusive and do not appear here. This is one part of a sample in which actives are shown more often than they occur. Unmarked numbers belong to inactive results. Cut-off read from the data, not from the text of the source: active = max response below about -50%; inconclusive = no clear call, values can overlap the other calls; inactive = above that.
# Molecular target: D(3) dopamine receptor (Homo sapiens) (UniProt P35462)
# Experiment: qHTS of D3 Dopamine Receptor Antagonist: qHTS
# Details: D3R cells, DiscoveRx beta-arrestin luminescence, antagonist mode; active compounds read low
# Method in brief: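 Cells plated overnight at 1500 cells/well, then exposed to library compounds with dopamine controls for 90 minutes at 37 degrees C. DiscoveRx reagent added for 30–60 minutes at room temperature; luminescence read, quantitative HTS format.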
# % is set by controls: 0 for no effect and ±100 for the full control effect.
# D(3) dopamine receptor (Homo sapiens), sequence (P35462 whole entry, looked up): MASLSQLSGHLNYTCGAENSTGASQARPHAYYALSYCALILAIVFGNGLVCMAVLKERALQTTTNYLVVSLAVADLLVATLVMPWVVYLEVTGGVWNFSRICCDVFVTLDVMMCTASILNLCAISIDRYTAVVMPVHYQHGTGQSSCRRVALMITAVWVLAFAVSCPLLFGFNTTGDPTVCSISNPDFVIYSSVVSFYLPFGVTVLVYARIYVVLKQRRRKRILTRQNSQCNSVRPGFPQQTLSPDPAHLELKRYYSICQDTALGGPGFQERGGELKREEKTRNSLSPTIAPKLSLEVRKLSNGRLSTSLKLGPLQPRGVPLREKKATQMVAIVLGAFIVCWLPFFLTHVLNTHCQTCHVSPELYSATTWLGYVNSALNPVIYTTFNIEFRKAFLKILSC
row,SMILES,"max response, negative = inhibition"
1,Cc1ccc(F)c(S(=O)(=O)NC(=O)C2(C)CCN2C(=O)CCc2cccs2)c1 (stereo unspecified),-4.74%
2,Cc1ccc(CS(=O)(=O)c2ncc(Cl)c(C(=O)Nc3nnc(C)s3)n2)cc1,-73.5% (active)
3,CCOc1cc(CNn2c(C)nnc2SCC(=O)NC(C)(C)C)ccc1OCC(=O)NC(C)(C)C,4.21%
4,COCCCNC(=O)c1cccc2c(-c3ccc(O)c(OC)c3)coc12,0.229%
5,CC(=O)c1cc(-c2ccccc2)[nH]c1N1CCCC1,0%
6,Cc1ccc(OCCNC(=O)CN2C(=O)NC3(CCCC3)C2=O)cc1,-22.9%
7,CN1CCn2cnc(C(=O)NCC(=O)OC(C)(C)C)c2C1=O,-5.8%
8,O=C(/C(=C/c1cccc(Cl)c1)c1nc2ccccc2[nH]1)c1ccccc1,-87.4% (active)
9,CCC(O)C1CCN(Cc2cn(-c3ccc(OC)cc3)nc2-c2cccc(F)c2)CC1 (stereo unspecified),-73% (active)
10,CCN(CC)CCC(c1cc(OC)c(OC)c(OC)c1)c1c(OC)cc(OC)c2c(-c3ccccc3)cc(=O)oc12 (stereo unspecified),15.7%
11,O=C(/C=C/NNC(=O)c1cccc(Br)c1)c1ccccc1,0%
12,CCOC(=O)C=Cc1ccc(C(=O)OCC)[nH]1,20.2%
13,CCOCCCNCc1ccc(OCc2ccc(F)cc2)c(OC)c1,13.1%
14,Cc1nnc(NC(=O)c2ccc3nccnc3c2)s1,-10.2%
15,O=S(=O)(c1ccccc1)c1nc(-c2ccccc2)oc1NCCCN1CCOCC1,-64.3% (active)
16,CS(=O)(=O)N1CCCCC1c1cc(C(=O)NCc2ccccc2)no1 (stereo unspecified),13.9%
17,COc1cc(CN2CC(C)CC(C)C2)cc([N+](=O)[O-])c1O (stereo unspecified),17.6%
18,COc1ccc(OCC(=O)NNC(=O)C2CCC2)cc1,-0.824%
19,COc1ccc([C@H]2CC(=O)C=C(/C=C/c3ccc(Cl)cc3)C2)cc1,-56.6% (active)

row,SMILES,"max response, negative = inhibition"
1,COc1ccccc1Cc1c(-c2ccc(Cl)cc2)nc2c3ccccc3ccn12,7.3%
2,CCCNC(=O)C1(C)CCCN(C(=O)c2cccc(OC(C)=O)c2C)C1 (stereo unspecified),9.36%
3,CC1(C)Cc2ccccc2/C(=C/C(=O)c2ccccc2)N1,3.22%
4,Fc1ccc(Cn2nnnc2C(c2cccs2)N2CCCCCC2)cc1 (stereo unspecified),10.3%
5,NC(CSC(c1ccccc1)(c1ccccc1)c1ccc(-c2ccccc2)cc1)C(=O)O (stereo unspecified),6.39%
6,COC(=O)c1ccc2nc(-c3ccccc3)c(Cc3ccc(OC)cc3C)n2c1,-9.42%
7,COc1c(O)ccc2c1CN1CCc3cc4c(cc3C1C2)OCO4 (stereo unspecified),-123% (active)
8,Cc1ccc(Cc2c(-c3ccccc3)nc3ccc(Cl)cn23)cc1,5.55%
9,CSc1ccccc1NC(=O)CN(C)CC(=O)Nc1ccc(Cl)cc1[N+](=O)[O-],-10.8%
10,Cc1nc(C(F)(F)F)ccc1C(=O)N1CCC1(C)C(=O)NS(=O)(=O)c1ccccc1Cl (stereo unspecified),-15.5%
11,CCOC(=O)C1CCCN(C(=O)c2cccc3ccccc23)CC1 (stereo unspecified),15.1%
12,C#CCNC(=O)C[C@@H]1C[C@@]2(C(=O)OCC)CCCC=C2N(Cc2ccco2)C1=O,5.5%
13,CCc1nc2c(OCc3ccccc3)cccn2c1N(C)C(=O)c1ccco1,-0.512%
14,COC(=O)[C@]12CCCCC=C1N(CCC1=CCCCC1)C(=O)[C@H](CC(=O)N1CCSCC1)C2,-7.56%
15,CC(C)(C)OC(=O)N1CCN(C(=O)c2[nH]c(C(F)(F)F)nc2-c2ccccc2)CC1,11.8%
16,CC1CCC2(CC1)NC(=O)N(CC(=O)NCc1ccco1)C2=O (stereo unspecified),-7.59%
17,CCOC(=O)c1ccc(-c2ccc(C(=O)Nc3cccnc3)o2)cc1,9.54%
18,CC1=C(C(=O)N(C)C)CC(CC(=O)NCCN2CCOCC2)C(=O)N1Cc1ccccc1 (stereo unspecified),-7.58%
19,O=C(C=CC(=O)Nc1ccc(F)cc1F)Nc1ccc(F)cc1F,4.55%

row,SMILES,"max response, negative = inhibition"
1,COc1cc(CNCc2ccc(OC)c3ccccc23)cc(OC)c1OC,4.84%
2,O=C(NCCc1c[nH]c2ccccc12)C1CCN(Cc2ccc(Br)cc2)CC1,-82.8% (active)
3,CC(C)Nc1nc(N(c2ccccc2)c2ccccc2)nc(-n2ccnc2)n1,16.7%
4,O[C@H]1C[C@H](c2ccc(Cl)cc2)N(Cc2cccs2)C[C@@H]1n1cc(C2CC2)nn1,-1.65%
5,O=[N+]([O-])c1ccc(N2CCNCC2)cc1NCc1cccnc1,1.82%
6,Cc1n[nH]c(=S)n1/N=C/c1ccc(Br)o1,-55% (active)
7,COc1cc(Cn2c3ccc(NC(=O)CC(C)c4ccccc4)cc3c(=O)n2C)ccc1F (stereo unspecified),0%
8,C[C@@H]1CN([C@@H](C)CO)C(=O)CCCn2nncc2CO[C@H]1CN(C)C(=O)Nc1ccc(C(F)(F)F)cc1,-16.1%
9,O=C(C(c1ccccc1)c1ccccc1)N1CCN(CC(O)COc2ccccc2)CC1 (stereo unspecified),-23.3%
10,CC1(C2CC2)NC(=O)N(CC(=O)N2CCN(c3ccccc3F)CC2)C1=O (stereo unspecified),-14.5%
11,COc1cccc(NC(=O)Nc2ccc(F)cc2)c1,3.65%
12,CN1CCN(c2ccncc2S(=O)(=O)N2CCCC2)CC1,22.6%
13,CSc1ccc(CNC(=O)C2(C)CCCN2C)cc1 (stereo unspecified),0%
14,COc1ccc(OC)c(NC(=O)C2CCCN2S(=O)(=O)c2ccc3c(c2)CC(C)N3C(C)=O)c1 (stereo unspecified),-11.1%
15,O=C(CSC1=Nc2ccccc2C2=NC(c3ccccc3)C(=O)N12)NCC1CCCO1 (stereo unspecified),-66.9% (active)
16,CC1CCN(c2ccc([N+](=O)[O-])c(SCCO)c2)CC1,-51.8% (active)
17,CC(C)CC1C(=O)N(Cc2cn(CC3CCCCC3)nn2)CCS(=O)(=O)N1Cc1ccc(-c2ccc(Cl)cc2)cc1 (stereo unspecified),-20.8%
18,Cc1c(C(=O)OC(C)C)sc(NC(=O)c2cccnc2)c1C#N,-61.4% (active)
